Experimental data published in PubChem BioAssay (Tox21).
“And” between values parts separate entries of the source, which are not always exact repeats. Equal values may be shown once. Results filed as inconclusive are left out. The source made the active and inactive calls. Calls follow the shape of the dose curve; as a rule, active = well fitted curve in the direction sought with a large enough effect in the repeat runs; inconclusive = weak or mixed curves; inactive = no such curve, though single readings can be large; an effect the other way counts as inactive or inconclusive.

Key:
[1] = A CellTox Green Cytotoxicity Assay to monitor cytotoxicity in HEK293 cells - 40 hour (AID 1224871); also: nearly all actives have a fitted effect of over 45% in size; also: potency is read from the fitted curve at half-maximal effect
Method in brief: (§1)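 Cells (HEK293, 600/well) and dye reagent are dispensed together. After 5 h at 37 C, 23 nL compound is pinned in. Plates stay at 37 C for 40 h with fluorescence read at 0h, 8h, 16h, 24h, 32h and 40h.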

[2] = qHTS RealTime-Glo MT Cell Viability Assay in HepG2 cells - 8 hour (AID 1224873); also: nearly all actives have a fitted effect of over 55% in size; also: potency is read from the fitted curve at half-maximal effect
Method in brief: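 Real-time viability: cells seeded at 600 per well together with NanoLuc and cell-permeant prosubstrate, compounds added after 5 h incubation. Luminescence tracked at 0, 8, 16, 24, 32 and 40 h of exposure.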

[3] = qHTS RealTime-Glo MT Cell Viability Assay in HEK293 cells - 40 hour (AID 1224874); details: RealTime-Glo luminescence; max response: hits give low values; also: nearly all actives have a fitted effect of over 50% in size; also: potency is read from the fitted curve at half-maximal effect
Method in brief: (§2)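 Real-time viability in HEK293: signal arises when living cells convert a prosubstrate for NanoLuc in the medium, so luminescence tracks viable cell number. Compound (23 nL, DMSO) added 5 h post-seeding; kinetic reads at 0–40 h, 37 C.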

[4] = A CellTox Green Cytotoxicity Assay to monitor cytotoxicity in HEK293 cells - 24 hour (AID 1224875); also: nearly all actives have a fitted effect of over 45% in size; also: potency is read from the fitted curve at half-maximal effect
Method in brief: as §1

[5] = qHTS RealTime-Glo MT Cell Viability Assay in HepG2 cells - 32 hour (AID 1224877); also: nearly all actives have a fitted effect of over 55% in size; also: potency is read from the fitted curve at half-maximal effect
Method in brief: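 qHTS, HepG2, 600 cells/well, RealTime-Glo (NanoLuc + prosubstrate) added with cells; 5 h preincubation; DMSO compound addition; 37 C; luminescence at 0/8/16/24/32/40 h.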

[6] = A CellTox Green Cytotoxicity Assay to monitor cytotoxicity in HepG2 cells - 24 hour (AID 1224878); also: nearly all actives have a fitted effect of over 45% in size; also: potency is read from the fitted curve at half-maximal effect
Method in brief: (§3)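 Cells and non-lytic dye reagent are dispensed together (600 HepG2 cells/well) and incubated 5 h before DMSO compound transfer. Kinetic fluorescence is then recorded in the same wells during 40 h at 37 C.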

[7] = A CellTox Green Cytotoxicity Assay to monitor cytotoxicity in HepG2 cells - 40 hour (AID 1224879); also: nearly all actives have a fitted effect of over 40% in size; also: potency is read from the fitted curve at half-maximal effect
Method in brief: as §3

[8] = qHTS RealTime-Glo MT Cell Viability Assay in HEK293 cells - 0 hour (AID 1224880); also: top concentration of the series differs between compounds; nearly all actives have a fitted effect of over 45% in size
Method in brief: as §2

[9] = qHTS RealTime-Glo MT Cell Viability Assay in HEK293 cells - 16 hour (AID 1224872); also: nearly all actives have a fitted effect of over 50% in size; also: potency is read from the fitted curve at half-maximal effect
Method in brief: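 Assay medium contained NanoLuc luciferase plus cell-permeant prosubstrate, added with HEK293 cells at 600 cells/well. After 5 h at 37 C/5% CO2 compounds were added; plates stayed at 37 C for 40 h with serial luminescence reads.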

[10] = A CellTox Green Cytotoxicity Assay to monitor cytotoxicity in HepG2 cells - 16 hour (AID 1224876); also: nearly all actives have a fitted effect of over 45% in size; also: potency is read from the fitted curve at half-maximal effect
Method in brief: as §3
% is scaled to controls: 0 for no effect and ±100 for the full control effect.

CCCCCCCC(=O)[O-].CCCCCCCC(=O)[O-].[Zn+2]
inactive: Potency [1] | Potency [2] | max response [3] 9.04% | Potency [4] | Potency [5] | Potency [6] | Potency [7] | Potency [8]

CC(C)(C)C1CCC(CC2=C(O)c3ccccc3C(=O)C2=O)CC1 (stereo not given)
active: Potency [1] 16.9 µM
inactive: Potency [2] | max response [3] -30% | Potency [5] | Potency [8]

CN(C)C(=O)C1(N2CCCCC2)CCN(CC[C@@]2(c3ccc(Cl)c(Cl)c3)CN(C(=O)c3ccccc3)CCO2)CC1
inactive: Potency [8]
active: Potency [1] 28.9 µM | Potency [2] 45.8 µM | Potency [3] 11.5 µM | Potency [4] 40.8 µM | Potency [5] 18.2 µM | Potency [6] 20.4 µM | Potency [7] 20.4 µM

CCCCCCOC(=O)c1ccc(O)cc1
active: Potency [9] 43.7 µM and 21.9 µM | Potency [3] 43.7 µM and 21.9 µM | Potency [10] 8.71 µM | Potency [6] 43.7 µM and 9.77 µM | Potency [7] 43.7 µM and 11 µM
inactive: Potency [2] | Potency [4] | Potency [5] | Potency [8]

CC/C(=C(\c1ccc(O)cc1)c1ccc(OCCN(C)C)cc1)c1ccccc1
active: Potency [1] 43.8 µM | Potency [3] 17.4 µM | Potency [4] 49.1 µM | Potency [5] 61.8 µM | Potency [6] 55.1 µM | Potency [7] 55.1 µM
inactive: Potency [8]

Cc1cc(=O)oc2cc(N(C)C)ccc12
inactive: Potency [1] | Potency [4] | Potency [5] | Potency [6] | Potency [7] | Potency [8]

Oc1ccc(N=Nc2ccccc2)cc1
inactive: Potency [2] | Potency [10] | Potency [5] | Potency [8]
active: Potency [9] 15.7 µM | Potency [3] 22.2 µM

CC(C)n1nc(-c2cc3cc(O)ccc3[nH]2)c2c(N)ncnc21
inactive: Potency [2] | Potency [4] | Potency [10] | Potency [8]
active: Potency [9] 0.477 µM | Potency [3] 0.19 µM | Potency [7] 23.9 µM

Cc1[nH]cnc1C[C@H]1CCc2c(C)c3ccccc3n2C1=O
inactive: Potency [8]
active: Potency [1] 47.8 µM | Potency [3] 23.9 µM | Potency [4] 47.8 µM | Potency [10] 38 µM | Potency [5] 42.6 µM | Potency [6] 38 µM | Potency [7] 33.8 µM

NNc1nc(-c2ccccc2)cs1
inactive: Potency [1] | Potency [4] | Potency [10] | Potency [5] | Potency [6] | Potency [7] | Potency [8]

CC(=O)S[C@@H]1CC2=CC(=O)CC[C@]2(C)[C@H]2CC[C@@]3(C)[C@@H](CC[C@@]34CCC(=O)O4)[C@H]12
inactive: Potency [1] | Potency [4] | Potency [10] | Potency [8]
active: Potency [7] 54.9 µM

Nc1c(Cl)cc(Cl)cc1Cl
inactive: Potency [9] | Potency [2] | max response [3] -15.4% | Potency [10] | Potency [5] | Potency [6] | Potency [8]

Nc1nc2ccccc2n1Cc1ccc(F)cc1
active: Potency [7] 23.9 µM
inactive: Potency [1] | Potency [2] | Potency [4] | Potency [5]

CCCCCCCCCCCCCCCCCC[N+](C)(C)C
active: Potency [1] 21.9 µM | Potency [3] 7.79 µM | Potency [4] 39 µM | Potency [7] 49.1 µM
inactive: Potency [8]

NNc1nc(-c2ccc([N+](=O)[O-])cc2)cs1
inactive: Potency [1] | Potency [4] | Potency [10] | Potency [6] | Potency [7] | Potency [8]

CC1=C(C(=O)OC(C)C)C(c2cccc([N+](=O)[O-])c2)C(C(=O)OC2CN(C(c3ccccc3)c3ccccc3)C2)=C(N)N1 (stereo not given)
inactive: Potency [1] | Potency [4] | Potency [8]
active: Potency [5] 21.3 µM | Potency [6] 23.9 µM | Potency [7] 23.9 µM

CCCC(=O)OC[C@@H](OC(=O)CCC)[C@@H](OC(=O)CCC)[C@H](Cn1c2nc(=O)[nH]c(=O)c-2nc2cc(C)c(C)cc21)OC(=O)CCC
inactive: max response [3] -24.9% | Potency [8]
active: Potency [1] 21.3 µM | Potency [4] 21.3 µM | Potency [6] 21.3 µM | Potency [7] 21.3 µM

Cc1cc(O)c(C(C)(C)C)cc1C(C)(C)C
inactive: Potency [8]
active: Potency [1] 24.5 µM | Potency [2] 38.9 µM | Potency [4] 24.5 µM | Potency [5] 43.6 µM | Potency [6] 21.9 µM | Potency [7] 24.5 µM

OCCCCCCCCCCCCBr
active: Potency [7] 11.1 µM
inactive: Potency [1] | Potency [2] | Potency [4] | Potency [5] | Potency [6] | Potency [8]

N#CSc1ccc(N)c([N+](=O)[O-])c1
active: Potency [9] 43.9 µM | Potency [3] 49.3 µM
inactive: Potency [2] | Potency [4] | Potency [10] | Potency [5] | Potency [6] | Potency [8]

CCC(N)(CO)CO
inactive: Potency [9] | Potency [2] | max response [3] 11.9% | Potency [4] | Potency [10] | Potency [5] | Potency [6] | Potency [7] | Potency [8]

COc1ccc(-c2ccc3cc(C(=O)O)ccc3c2)cc1C12CC3CC(CC(C3)C1)C2
inactive: Potency [1] | Potency [4] | Potency [8]
active: Potency [6] 23.9 µM | Potency [7] 19 µM

CCCCCCCCCCCCc1ccc(O)cc1
inactive: Potency [8]
active: Potency [1] 49 µM | Potency [3] 38.9 µM | Potency [4] 49 µM | Potency [10] 15.5 µM | Potency [5] 49 µM | Potency [6] 13.8 µM | Potency [7] 19.5 µM
